Reference: publication PMC7862700, “An all-to-all approach to the identification of sequence-specific readers for epigenetic DNA modifications on cytosine”

Key:
Test in all cases: DAPPL (digital affinity profiling via proximity ligation, sequencing); 10 mM Tris-HCl pH 7.5, 50 mM NaCl, 1 mM DTT, 4% glycerol, room temperature, 30 min; GST-TFs on glutathione beads, 16-mer random dsDNA library, 0.1% formaldehyde crosslink after washing; high values mean tight binding
Conditions in all cases: protein: recombinant; tags: N-terminal GST; dsDNA, one strand shown
GABPA = target: T1, GABPA (Homo sapiens, UniProt Q06546 1-454)
T1 sequence: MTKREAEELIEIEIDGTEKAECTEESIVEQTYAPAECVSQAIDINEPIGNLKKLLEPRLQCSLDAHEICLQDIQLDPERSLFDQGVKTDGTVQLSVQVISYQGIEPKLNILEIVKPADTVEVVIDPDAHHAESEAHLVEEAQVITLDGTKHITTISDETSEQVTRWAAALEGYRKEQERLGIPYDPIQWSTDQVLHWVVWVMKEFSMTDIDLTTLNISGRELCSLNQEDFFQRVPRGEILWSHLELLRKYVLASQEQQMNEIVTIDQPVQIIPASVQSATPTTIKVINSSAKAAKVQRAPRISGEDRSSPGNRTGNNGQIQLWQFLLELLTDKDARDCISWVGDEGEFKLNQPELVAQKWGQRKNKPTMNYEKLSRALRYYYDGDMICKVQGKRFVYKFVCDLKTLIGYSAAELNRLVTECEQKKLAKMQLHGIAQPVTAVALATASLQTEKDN
Method in brief: (§1)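 A tag-only sample was pooled with DNA-barcoded human transcription factors that had been expressed in yeast as GST fusions and captured on glutathione beads. The pools were incubated for 30 min at room temperature with 200 nmole of a random double-stranded 16-mer DNA library in Tris/NaCl/DTT/glycerol buffer, then washed, crosslinked with 0.1% formaldehyde, proximity-ligated (BsaI/T4 ligase, 1 h, 37 °C), PCR-amplified and sequenced on an Illumina NextSeq500. Binding signal is each hexamer's read frequency for a factor divided by its frequency for the tag-only sample.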

SPIB = SPIB (Homo sapiens, UniProt Q01892 1-262)
Method in brief: as §1

ETV5 = ETV5 (Homo sapiens, UniProt P41161 1-510)
Method in brief: as §1

ELF4 = ELF4 (Homo sapiens, UniProt Q99607 1-663)
Method in brief: as §1

ELK4 = target: T2, ELK4 (Homo sapiens, UniProt P28324-2 1-405)
T2 sequence: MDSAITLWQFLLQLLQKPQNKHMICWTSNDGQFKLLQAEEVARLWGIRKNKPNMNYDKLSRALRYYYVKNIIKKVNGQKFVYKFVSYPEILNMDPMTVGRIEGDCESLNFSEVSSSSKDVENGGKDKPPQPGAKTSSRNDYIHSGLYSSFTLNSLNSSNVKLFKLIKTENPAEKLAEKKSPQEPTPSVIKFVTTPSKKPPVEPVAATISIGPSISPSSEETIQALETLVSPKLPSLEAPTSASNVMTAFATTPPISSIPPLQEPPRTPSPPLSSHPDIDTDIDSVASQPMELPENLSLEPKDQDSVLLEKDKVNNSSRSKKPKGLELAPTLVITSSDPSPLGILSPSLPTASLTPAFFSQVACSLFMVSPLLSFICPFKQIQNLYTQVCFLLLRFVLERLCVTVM
Method in brief: as §1

ETV2 = target: T3, ETV2 (Homo sapiens, UniProt O00321 1-342)
T3 sequence: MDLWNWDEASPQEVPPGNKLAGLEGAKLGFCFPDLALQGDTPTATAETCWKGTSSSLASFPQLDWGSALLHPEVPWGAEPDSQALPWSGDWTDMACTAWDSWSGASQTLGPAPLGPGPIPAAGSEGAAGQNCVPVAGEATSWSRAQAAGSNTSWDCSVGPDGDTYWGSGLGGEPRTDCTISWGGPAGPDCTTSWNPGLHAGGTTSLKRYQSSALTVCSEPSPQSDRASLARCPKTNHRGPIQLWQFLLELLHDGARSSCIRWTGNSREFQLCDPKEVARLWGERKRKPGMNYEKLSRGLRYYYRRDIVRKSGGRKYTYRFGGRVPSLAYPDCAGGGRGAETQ
Method in brief: as §1

ETV3L = target: T4, ETV3L (Homo sapiens, UniProt Q6ZN32 1-361)
T4 sequence: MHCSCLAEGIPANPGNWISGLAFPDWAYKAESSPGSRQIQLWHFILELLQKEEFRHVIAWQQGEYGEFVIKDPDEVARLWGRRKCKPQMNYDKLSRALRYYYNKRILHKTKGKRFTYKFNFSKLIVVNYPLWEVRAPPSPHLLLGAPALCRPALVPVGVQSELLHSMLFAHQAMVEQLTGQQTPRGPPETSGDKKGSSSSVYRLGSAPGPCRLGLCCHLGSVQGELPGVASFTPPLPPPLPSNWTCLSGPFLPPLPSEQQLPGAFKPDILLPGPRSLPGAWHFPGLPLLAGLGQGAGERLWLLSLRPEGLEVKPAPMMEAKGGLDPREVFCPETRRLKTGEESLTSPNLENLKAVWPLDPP
Method in brief: as §1

ETV7 = target: T5, ETV7 (Homo sapiens, UniProt Q9Y603 1-341)
T5 sequence: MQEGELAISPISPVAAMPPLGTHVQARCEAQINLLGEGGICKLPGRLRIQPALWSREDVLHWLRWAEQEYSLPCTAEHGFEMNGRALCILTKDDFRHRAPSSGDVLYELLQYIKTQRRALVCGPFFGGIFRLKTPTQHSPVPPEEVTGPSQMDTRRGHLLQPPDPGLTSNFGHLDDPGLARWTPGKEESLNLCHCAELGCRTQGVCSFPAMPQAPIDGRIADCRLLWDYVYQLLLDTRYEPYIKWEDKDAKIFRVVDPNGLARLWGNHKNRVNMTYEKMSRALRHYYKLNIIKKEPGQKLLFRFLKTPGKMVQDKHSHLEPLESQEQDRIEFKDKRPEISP
Method in brief: as §1

ETV6 = ETV6 (Homo sapiens, UniProt P41212 1-452)
Method in brief: as §1

ELK1 = target: T6, ELK1 (Homo sapiens, UniProt P19419 1-428)
T6 sequence: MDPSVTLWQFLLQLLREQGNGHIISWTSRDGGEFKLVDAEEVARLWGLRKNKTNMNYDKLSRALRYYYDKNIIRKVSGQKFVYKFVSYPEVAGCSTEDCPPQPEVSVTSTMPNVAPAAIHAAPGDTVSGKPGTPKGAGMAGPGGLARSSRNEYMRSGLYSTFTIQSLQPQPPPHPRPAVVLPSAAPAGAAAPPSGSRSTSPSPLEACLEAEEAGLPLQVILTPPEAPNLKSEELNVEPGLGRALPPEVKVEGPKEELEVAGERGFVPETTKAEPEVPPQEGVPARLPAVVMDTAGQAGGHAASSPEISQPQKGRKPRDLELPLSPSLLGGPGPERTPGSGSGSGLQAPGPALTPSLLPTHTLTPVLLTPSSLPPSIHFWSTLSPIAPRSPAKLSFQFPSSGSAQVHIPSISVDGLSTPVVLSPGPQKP
Method in brief: as §1

ELF1 = ELF1 (Homo sapiens, UniProt P32519 1-619)
Method in brief: as §1

ELF3 = target: T7, ELF3 (Homo sapiens, UniProt P78545 1-371)
T7 sequence: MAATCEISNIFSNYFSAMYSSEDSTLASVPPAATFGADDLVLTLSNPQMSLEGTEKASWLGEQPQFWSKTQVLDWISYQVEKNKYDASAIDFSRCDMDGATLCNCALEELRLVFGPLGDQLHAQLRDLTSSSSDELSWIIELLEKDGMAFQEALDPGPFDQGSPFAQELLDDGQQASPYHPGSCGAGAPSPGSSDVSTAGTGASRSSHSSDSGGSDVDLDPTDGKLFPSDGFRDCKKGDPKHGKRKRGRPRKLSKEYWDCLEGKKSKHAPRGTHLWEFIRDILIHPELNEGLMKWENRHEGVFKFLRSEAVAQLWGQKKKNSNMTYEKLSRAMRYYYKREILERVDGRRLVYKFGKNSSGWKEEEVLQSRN
Method in brief: as §1

ETV1 = ETV1 (Homo sapiens, UniProt P50549 1-477)
Method in brief: as §1

ERF = target: T8, ERF (Homo sapiens, UniProt P50548 1-548)
T8 sequence: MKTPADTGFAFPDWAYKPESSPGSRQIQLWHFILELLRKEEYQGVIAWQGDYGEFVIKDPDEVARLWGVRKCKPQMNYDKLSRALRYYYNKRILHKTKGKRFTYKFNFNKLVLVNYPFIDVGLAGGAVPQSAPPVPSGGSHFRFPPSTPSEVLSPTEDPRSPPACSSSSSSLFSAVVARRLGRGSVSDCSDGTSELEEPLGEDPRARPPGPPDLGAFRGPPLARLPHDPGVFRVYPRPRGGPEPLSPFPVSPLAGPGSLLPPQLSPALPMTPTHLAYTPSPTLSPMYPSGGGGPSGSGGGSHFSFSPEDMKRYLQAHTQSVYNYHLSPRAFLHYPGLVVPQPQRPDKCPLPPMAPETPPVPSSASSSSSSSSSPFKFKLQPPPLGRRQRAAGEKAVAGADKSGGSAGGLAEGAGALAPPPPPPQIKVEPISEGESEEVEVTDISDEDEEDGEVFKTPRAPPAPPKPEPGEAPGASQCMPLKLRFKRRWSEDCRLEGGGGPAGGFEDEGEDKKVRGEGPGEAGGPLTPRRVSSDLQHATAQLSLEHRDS
Method in brief: as §1

ETV3 = target: T9, ETV3 (Homo sapiens, UniProt P41162-2 1-143)
T9 sequence: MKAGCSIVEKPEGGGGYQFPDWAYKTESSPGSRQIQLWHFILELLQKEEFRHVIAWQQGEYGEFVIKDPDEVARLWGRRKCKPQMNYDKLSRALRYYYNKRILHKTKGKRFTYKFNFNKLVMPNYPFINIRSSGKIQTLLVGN
Method in brief: as §1

Chain of ETV6 (P41212 whole entry): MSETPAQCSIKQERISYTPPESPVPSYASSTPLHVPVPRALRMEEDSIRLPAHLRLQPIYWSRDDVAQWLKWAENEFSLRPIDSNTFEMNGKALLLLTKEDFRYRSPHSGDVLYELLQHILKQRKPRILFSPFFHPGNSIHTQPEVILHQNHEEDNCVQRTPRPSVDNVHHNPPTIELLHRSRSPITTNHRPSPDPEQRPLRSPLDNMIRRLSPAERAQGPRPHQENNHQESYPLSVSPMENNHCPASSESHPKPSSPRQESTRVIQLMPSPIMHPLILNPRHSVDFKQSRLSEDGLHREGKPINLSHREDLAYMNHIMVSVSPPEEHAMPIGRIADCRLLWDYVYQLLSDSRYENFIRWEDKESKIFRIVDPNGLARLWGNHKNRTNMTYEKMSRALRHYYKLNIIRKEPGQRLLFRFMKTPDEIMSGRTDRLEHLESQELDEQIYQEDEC
Chain of ETV5 (P41161 whole entry): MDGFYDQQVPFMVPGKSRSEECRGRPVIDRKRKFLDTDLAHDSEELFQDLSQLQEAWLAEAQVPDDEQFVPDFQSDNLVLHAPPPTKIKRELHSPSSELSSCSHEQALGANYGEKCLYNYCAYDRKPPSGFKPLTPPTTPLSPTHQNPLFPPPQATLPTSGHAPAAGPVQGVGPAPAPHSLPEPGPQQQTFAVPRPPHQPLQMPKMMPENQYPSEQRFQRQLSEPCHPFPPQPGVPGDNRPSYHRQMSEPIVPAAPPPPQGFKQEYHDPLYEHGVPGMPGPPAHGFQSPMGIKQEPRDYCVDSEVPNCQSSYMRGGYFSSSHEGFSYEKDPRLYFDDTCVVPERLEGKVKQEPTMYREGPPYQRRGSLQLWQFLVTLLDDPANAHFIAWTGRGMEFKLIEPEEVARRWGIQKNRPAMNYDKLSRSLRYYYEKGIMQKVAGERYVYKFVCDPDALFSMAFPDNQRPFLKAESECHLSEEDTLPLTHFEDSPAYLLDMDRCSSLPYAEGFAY
Chain of ELF4 (Q99607 whole entry): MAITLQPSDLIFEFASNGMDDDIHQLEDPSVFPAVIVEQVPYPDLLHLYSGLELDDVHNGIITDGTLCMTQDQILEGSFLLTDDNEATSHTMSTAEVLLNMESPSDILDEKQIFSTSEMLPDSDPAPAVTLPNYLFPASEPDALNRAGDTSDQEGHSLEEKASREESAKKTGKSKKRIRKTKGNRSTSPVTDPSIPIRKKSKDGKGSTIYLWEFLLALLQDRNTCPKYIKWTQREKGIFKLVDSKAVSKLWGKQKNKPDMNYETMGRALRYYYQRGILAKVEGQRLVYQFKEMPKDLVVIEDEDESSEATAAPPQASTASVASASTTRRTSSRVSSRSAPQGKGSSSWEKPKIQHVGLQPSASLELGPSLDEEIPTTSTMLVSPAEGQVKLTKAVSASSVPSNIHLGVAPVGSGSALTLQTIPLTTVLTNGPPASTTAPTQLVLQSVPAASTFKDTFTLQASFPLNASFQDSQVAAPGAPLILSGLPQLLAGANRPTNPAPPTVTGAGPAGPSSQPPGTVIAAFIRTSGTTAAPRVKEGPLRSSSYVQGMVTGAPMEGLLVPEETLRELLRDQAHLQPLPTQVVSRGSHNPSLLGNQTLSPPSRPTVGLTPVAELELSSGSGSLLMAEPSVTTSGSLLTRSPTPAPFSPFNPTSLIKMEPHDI
Chain of ETV1 (P50549 whole entry): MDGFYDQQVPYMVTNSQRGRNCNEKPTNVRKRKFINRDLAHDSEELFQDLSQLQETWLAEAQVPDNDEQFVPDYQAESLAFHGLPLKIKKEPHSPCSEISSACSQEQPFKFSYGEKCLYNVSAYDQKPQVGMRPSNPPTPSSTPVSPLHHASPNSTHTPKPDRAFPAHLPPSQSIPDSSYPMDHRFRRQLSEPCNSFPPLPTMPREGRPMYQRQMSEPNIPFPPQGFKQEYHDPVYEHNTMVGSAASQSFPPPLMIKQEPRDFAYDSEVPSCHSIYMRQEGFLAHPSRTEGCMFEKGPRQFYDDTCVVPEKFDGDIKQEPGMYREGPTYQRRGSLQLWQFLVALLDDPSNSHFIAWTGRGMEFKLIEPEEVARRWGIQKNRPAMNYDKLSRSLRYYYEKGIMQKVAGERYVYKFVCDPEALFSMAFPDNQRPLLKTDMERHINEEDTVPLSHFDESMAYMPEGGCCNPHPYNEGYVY
Chain of SPIB (Q01892 whole entry): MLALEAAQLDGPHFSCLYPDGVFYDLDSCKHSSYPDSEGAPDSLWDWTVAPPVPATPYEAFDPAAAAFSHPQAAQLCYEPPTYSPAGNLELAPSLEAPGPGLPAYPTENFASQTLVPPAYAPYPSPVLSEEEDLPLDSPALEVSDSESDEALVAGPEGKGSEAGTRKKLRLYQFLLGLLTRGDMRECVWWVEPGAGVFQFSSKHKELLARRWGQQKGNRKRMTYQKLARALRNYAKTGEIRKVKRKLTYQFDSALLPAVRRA
Chain of ELF1 (P32519 whole entry): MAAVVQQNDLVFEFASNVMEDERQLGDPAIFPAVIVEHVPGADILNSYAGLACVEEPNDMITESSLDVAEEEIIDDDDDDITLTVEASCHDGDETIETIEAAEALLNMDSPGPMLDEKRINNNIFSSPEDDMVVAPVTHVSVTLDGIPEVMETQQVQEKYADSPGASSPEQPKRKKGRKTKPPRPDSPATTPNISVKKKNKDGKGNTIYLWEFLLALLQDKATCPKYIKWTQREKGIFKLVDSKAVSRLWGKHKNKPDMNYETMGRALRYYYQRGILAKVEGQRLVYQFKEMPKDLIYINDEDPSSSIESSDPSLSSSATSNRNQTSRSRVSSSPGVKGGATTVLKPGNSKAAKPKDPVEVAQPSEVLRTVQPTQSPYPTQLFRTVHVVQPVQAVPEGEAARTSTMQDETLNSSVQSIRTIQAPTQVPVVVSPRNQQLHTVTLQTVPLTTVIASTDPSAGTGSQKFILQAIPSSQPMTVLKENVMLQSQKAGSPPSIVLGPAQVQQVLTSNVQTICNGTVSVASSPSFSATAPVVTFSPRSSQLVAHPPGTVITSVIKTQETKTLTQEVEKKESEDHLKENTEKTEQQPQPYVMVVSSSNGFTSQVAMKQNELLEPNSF

| Sequence | binding signal (GABPA) | binding signal (SPIB) | binding signal (ETV5) | binding signal (ELF4) | binding signal (ELK4) | binding signal (ETV2) | binding signal (ETV3L) | binding signal (ETV7) | binding signal (ETV6) | binding signal (ELK1) | binding signal (ELF1) | binding signal (ELF3) | binding signal (ETV1) | binding signal (ERF) | binding signal (ETV3) |
| --- | --- | --- | --- | --- | --- | --- | --- | --- | --- | --- | --- | --- | --- | --- | --- |
| CGCGTA | 1.01 fold enrichment (6-mer frequency, TF over GST control) | 1.05 fold enrichment (6-mer frequency, TF over GST control) | 1 fold enrichment (6-mer frequency, TF over GST control) | 1.08 fold enrichment (6-mer frequency, TF over GST control) | 1.07 fold enrichment (6-mer frequency, TF over GST control) | 1.03 fold enrichment (6-mer frequency, TF over GST control) | 1.01 fold enrichment (6-mer frequency, TF over GST control) | 1.07 fold enrichment (6-mer frequency, TF over GST control) | 1.01 fold enrichment (6-mer frequency, TF over GST control) |  |  |  |  |  |  |
| GCAAAC | 1.01 fold enrichment (6-mer frequency, TF over GST control) |  | 1.01 fold enrichment (6-mer frequency, TF over GST control) | 1.06 fold enrichment (6-mer frequency, TF over GST control) | 1.02 fold enrichment (6-mer frequency, TF over GST control) |  | 1.05 fold enrichment (6-mer frequency, TF over GST control) |  | 1.06 fold enrichment (6-mer frequency, TF over GST control) | 1.03 fold enrichment (6-mer frequency, TF over GST control) | 1.01 fold enrichment (6-mer frequency, TF over GST control) | 1.13 fold enrichment (6-mer frequency, TF over GST control) | 1.03 fold enrichment (6-mer frequency, TF over GST control) | 1.01 fold enrichment (6-mer frequency, TF over GST control) | 1.04 fold enrichment (6-mer frequency, TF over GST control) |
